Source: PubChem
PTEN del growth: suppresses growth of cells with PTEN deletion | HCT116 PTEN-null viability, CellTiter-Glo, 60 h; stronger effect = lower value | viability, % at 10 µM | hit rate 1.2% among 140,000 | AID 827;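 active = viability at or below a set limit, 4 SD under the median of all tested compounds, cut at about 3.7% in these data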;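 also: PTEN knockout HCT116 line with beta catenin targeted HCT116 as companion control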
L major viab: reduces viability of Leishmania major promastigotes | resazurin fluorescence viability | hit rate 9% among 200,000 | inhibition, % at 10 µM; in the data active = inhibition above about 50%;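 also: promastigotes grown with compound for 44 hours at 28 °C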
Ins promoter up: MIN6 insulin promoter up-regulation; MIN6 insulin promoter-GFP reporter, high-content imaging; stronger effect = higher value; z-score at 5 µM; hit rate 0.3% among 190,000;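 active = z-score above 3 at 5 µM with at least 500 cells counted in the well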
Autophagy mod: modulators of autophagy | MEF GFP-LC3 puncta imaging; test concentration mostly 10 µM | AID 463193 | hit rate 0.98% among 190,000 | calls only at 10 µM (by protocol);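 active = percentage of spot-positive cells more than 3 SD above its plate mean, without a fluorescence outlier flag or 80% toxicity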;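 also: spot-positive cell cutoff set from DMSO-treated cells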
bCat KO growth: beta-catenin-lacking colon tumor cell growth suppression | AID 818 | viability, % at 10 µM | hit rate 1.5% among 140,000 | HCT116 beta-catenin knockout viability, CellTiter-Glo, 60 h; stronger effect = lower value;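 active = viability at or under a set limit, the compound median less 4 SD, cut at about 6% in these data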;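 also: 0% = Hyamine 1622 control at 20 µM and 100% = untreated cell control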
Insulin prom inh: TRM-6 insulin promoter activity inhibition. TRM-6 cells (human fetal islet line), insulin promoter-eGFP reporter, imaging; reporter expression induced with tamoxifen. inhibition, % at 2 µM. hit rate 0.9% among 130,000. AID 1273;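 active = inhibition above the mean plus 3 SD, with well images judged a real hit on visual review, cut at about 60% in these data, passing the limit was not always enough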
Starred values were filed as active, the others as inactive. A selection: hits, their analogues and other compounds. The true share with any hit is near 9.6%.

CCOC(=O)C1=C(C)N(C)C(C)=C(C(=O)OCC)C1c1cccnc1 was read as PTEN del growth 92.9, L major viab 95.0*, Ins promoter up 0.54, Autophagy mod inactive, bCat KO growth 84.5 and Insulin prom inh 50.0.
O=C(NCCN1C(=O)S/C(=C/c2ccccc2)C1=O)C1CCCN1C(=O)c1cccs1 (centres undefined) was read as PTEN del growth 83.6, L major viab 6.3, Ins promoter up -0.6, Autophagy mod inactive and bCat KO growth 78.1.
N#Cc1ccc(C(=O)N2CCN(S(=O)(=O)c3ccc(Br)s3)CC2)cc1 was read as L major viab 1.3, Ins promoter up 0.59, Autophagy mod inactive and Insulin prom inh -35.7.
Brc1ccccc1OCCOCCOc1cccc2cccnc12 was read as PTEN del growth 64.7, L major viab 2.3, Autophagy mod inactive, bCat KO growth 75.4 and Insulin prom inh -11.8.
O=C(/C=C/c1ccco1)Nc1nc(-c2ccccc2)cs1 was read as PTEN del growth 38.9, L major viab 44.8, Ins promoter up 0.28, Autophagy mod inactive, bCat KO growth 52.2 and Insulin prom inh 34.5.
For Oc1ccc(N2CCN(C(=S)NCCc3ccccc3)CC2)cc1 the results were PTEN del growth 57.1, L major viab 98.4*, Ins promoter up -0.13, Autophagy mod inactive, bCat KO growth 45.1 and Insulin prom inh 6.5.
For O=C(CCc1n[nH]c(=O)[nH]c1=O)N/N=C/c1ccco1 the results were L major viab -5.6, Ins promoter up -0.19, Autophagy mod inactive and Insulin prom inh -27.3.
C=CCNC(=O)c1c(N)n(-c2cccc(S(N)(=O)=O)c2)c2nc3ccccc3nc12 was read as PTEN del growth 77.7, L major viab 84.0*, Ins promoter up -0.39, Autophagy mod inactive, bCat KO growth 79.0 and Insulin prom inh 8.3.
`CC1CCC(C(C)C)C(OC(=O)Cn2c(-c3ccc(F)cc3)[n+](C)c3ccccc32)C1` (centres undefined) gave PTEN del growth 1.5*, L major viab 100.1*, Ins promoter up -1.85, Autophagy mod inactive, bCat KO growth 2.0* and Insulin prom inh -35.3.
c1ccc(N/N=C(\Cc2nc3ccccc3[nH]2)c2ccccc2)cc1 was read as PTEN del growth 57.4, L major viab 9.2, Ins promoter up 0.22, Autophagy mod inactive and bCat KO growth 58.0.
CC(C(=O)NCc1ccc2c(c1)OCO2)N(c1ccccc1)S(C)(=O)=O (centres undefined) was read as PTEN del growth 83.2, L major viab 2.2, Ins promoter up -0.32, Autophagy mod inactive, bCat KO growth 81.1 and Insulin prom inh 30.0.
`Cc1cnc(SCCc2ccncc2)nc1C` gave PTEN del growth 107.0, L major viab 14.3, Autophagy mod inactive, bCat KO growth 100.3 and Insulin prom inh 12.9.
CC(c1ccccc1)N1C(=O)NC(NC(=O)C(C)(C)C)(C(F)(F)F)C1=O (centres undefined) was read as PTEN del growth 100.5, L major viab 51.7*, Ins promoter up 0.07, Autophagy mod inactive, bCat KO growth 93.2 and Insulin prom inh -55.6.
For Cc1nc([N+](=O)[O-])c(Sc2nc3ccccc3n2C)n1Cc1ccccc1 the results were PTEN del growth 1.8*, L major viab 96.3*, Ins promoter up -0.67, Autophagy mod inactive, bCat KO growth 2.7* and Insulin prom inh 56.7.
For CCOC(=O)C1(Cc2ccccc2)CCN(Cc2nccn2CC)CC1 the results were L major viab -1.9, Ins promoter up -1.28 and Autophagy mod inactive.
`N#Cc1c(C(F)(F)F)cc(-c2ccccc2)nc1SCC(=O)Nc1sc2c(c1C#N)CCC2` gave PTEN del growth 54.2, L major viab -7.3, Ins promoter up -0.03, Autophagy mod active, bCat KO growth 72.6 and Insulin prom inh -143.3.
Screening COc1ccc(/C=C/C(=O)c2ccccc2O)cc1CN1CCOCC1 returned PTEN del growth 74.5, L major viab 23.9, Ins promoter up -1.27, Autophagy mod inactive, bCat KO growth 80.5 and Insulin prom inh 8.5.
Cc1ccc(N(Cc2ccc(C(=O)NCCSc3ccccn3)cc2)S(C)(=O)=O)cc1C was read as PTEN del growth 58.3, L major viab 67.5*, Ins promoter up 0.19, Autophagy mod inactive, bCat KO growth 58.7 and Insulin prom inh 24.3.
CCc1nnc(NC(=O)CSc2nnc(-c3ccoc3C)n2-c2ccccc2)s1 was read as PTEN del growth 90.9, L major viab -18.3, Autophagy mod inactive, bCat KO growth 102.8 and Insulin prom inh 81.4*.
For CCC(C)NC(=O)CSc1nc2ccccc2c(=O)n1Cc1ccc(OC)cc1 (centres undefined) the results were PTEN del growth 90.7, L major viab 55.4*, Ins promoter up 0.9, Autophagy mod inactive, bCat KO growth 81.4 and Insulin prom inh -43.3.
CNC(=O)c1ccc(-c2ccc(Cl)c(Cl)c2)s1 was read as L major viab 56.1*, Ins promoter up -1.27 and Autophagy mod inactive.
